Data taken from ChEMBL document CHEMBL3988442, “University of Dundee, Small-Polar-MMV Screening Library” (2021).
About 13,000 (27%) of roughly 48,000 compounds showed an effect of 50% or more. This is one part of the list.

System: Wolbachia pipientis
Assay: Anti-Wolbachia Cell-Based Screen
Assay type: functional
Parameters: scale not given: in the data most compounds retested in dose-response had high values
Conditions: 5 µM

Row | SMILES | Percent Effect [%]
1 | O=C1CCCN1Cc1ncn2c1CN(C(=O)Cc1ccccc1)CCC2 | 99.41
2 | CCN(CC)CC(=O)N1CCN(CCCc2ccncc2)CC1 | 2.413
3 | Cl.N#Cc1ccc(NC(=O)C2CSCN2)cc1 (centres undefined) | 137.5
4 | CSCCC(NC(=O)c1ccc2ccccc2n1)C(=O)N(C)C (centres undefined) | -7.928
5 | COc1cccc(-c2ncc(CN3CCOCC(O)C3)s2)c1 (centres undefined) | -5.443
6 | CN(CCO)CC1COCCN1C(=O)C1(c2cccs2)CCCC1.O=CO (centres undefined) | 2.363
7 | Cc1ncc2c(n1)CCN(Cc1nc(Cc3ccccc3)no1)C2 | 2.52
8 | O=S(=O)(N1CCOCC1)N1CCCC(c2ccccn2)C1 (centres undefined) | 113
9 | COc1cc(Oc2ncccc2C(F)(F)F)ccc1CN1CCCC1 | 7.614
10 | c1csc(-c2nc(CN3CCOC(Cn4cncn4)C3)cs2)c1 (centres undefined) | -0.6055
11 | CCCC(=O)Nc1cc(C(=O)NC(C)Cc2ccncc2)ccc1C (centres undefined) | 2.128
12 | COCCO[C@H]1CCN(Cc2cnn(C)c2)[C@H]1Cc1cccnc1 | 86.22
13 | CN1CCN(C(C)(C)CNC(=O)C2CCCN2S(C)(=O)=O)CC1 (centres undefined) | 10.51
14 | Cc1nccn1CCN(C)c1nc(-c2ccc(Cl)cc2)nc2c1CNC2 | -50.51
15 | CN(C)CCN(C)C1CCCN(C(=O)c2ccc(Cn3ccnc3)o2)C1 (centres undefined) | -5.736
16 | Cc1cccc(CC(=O)NCCCOC(C)C)c1 | 4.055
17 | CC(C)C(=O)NCc1ccnc(Oc2ccc(F)cc2)c1 | -7.223
18 | CCN(CCNC(=O)C1CCN(C(C)=O)CC1)c1ccccc1C | -4.01
19 | Cc1cc(F)cc(S(=O)(=O)Nc2noc(C)n2)c1 | -6.165
20 | CC(C#N)CSc1ccccc1NCC(=O)NC1CCCCC1 (centres undefined) | -11.09
21 | CSCCN(C)C(=O)C1(c2ccc(F)cc2F)CCOCC1 | -17.49
22 | O=C([C@@H]1CCO[C@@H]2CCN(Cc3ccco3)C[C@H]21)N1CCCCO1 | 1.589
23 | NC(=O)c1cc(-n2cc(-c3cccc(C(=O)O)c3)cn2)cs1 | -1.419
24 | CO[C@H]1C[C@@H](O)C12CCN(C(=O)CCCOc1ccccc1)CC2 | 97.53
25 | CC1CCN(S(=O)(=O)c2cccn(CC(=O)N3CCOCC3)c2=O)CC1 | 5.887

Row | SMILES | Percent Effect [%]
26 | COCC1CC2(CCN(C(=O)c3ccc(C)nc3)CC2)CO1.O=C(O)C(F)(F)F (centres undefined) | -3.949
27 | N#Cc1cccc(CNC(=O)NC2CCN(CC(F)F)CC2)c1 | -0.5422
28 | Cc1cc(CN(C)C(=O)NC2CCC(O)CC2)no1 (centres undefined) | -5.162
29 | c1c(-c2nc(CN3CCOCC3)no2)nnn1CC1CCCCC1 | -29.06
30 | CCCc1noc(CCC(=O)N2CCCC2c2noc(C3CC3)n2)n1 (centres undefined) | -5.991
31 | O=C(NCCc1cccc(F)c1)NCC(O)c1cccc(F)c1 (centres undefined) | 4.017
32 | Cc1noc(C)c1-c1cncc(C2CCCN2Cc2ccncc2)n1 (centres undefined) | -4.931
33 | CCOCC1CN(C(=O)c2cccc(C)n2)Cc2cnn(C)c21 (centres undefined) | 129.5
34 | O=C(O)C(F)(F)F.O=C1N(CC2CCCC2)CCC12CCN(c1ncc(F)cn1)CC2 | 111.9
35 | CCn1nc(C)c(CNC(=O)NCC(C)(O)c2ccco2)c1C (centres undefined) | -13.65
36 | CN(CCc1ccccc1)Cc1cc(C(=O)N2CCN(C)C(=O)C2)no1 | 103.8
37 | Cc1nc(C)n(CC2CCCN(Cc3noc(C)n3)C2)n1 (centres undefined) | 96.94
38 | CN(C)C(=O)c1ccc(C(C(=O)O)N(C)Cc2ccccc2Cl)cc1 (centres undefined) | 24.87
39 | O=C(C[S+]([O-])Cc1c(F)cccc1Cl)N1CCc2sccc2C1 (centres undefined) | 13.7
40 | CC(C)N1[C@@H](C(=O)NCC2CC2)C[C@@H]2CN(Cc3ccco3)C[C@@H]21 | 96.03
41 | Cc1sc(-n2cnnn2)c(C(=O)NC(C)C)c1C | 78.35
42 | O=C1CC(Nc2ccc3nccnc3n2)CN1c1ccccc1 (centres undefined) | -12.7
43 | O=C1CCC2(CCCN(C(=O)c3ccc[nH]3)C2)CN1CCc1c[nH]cn1 (centres undefined) | -3.691
44 | CCN1CC(C(=O)N2CCC(Oc3ccccc3Cl)CC2)CC1=O (centres undefined) | 19.99
45 | CCc1noc(CNc2ccc(F)cc2OCC2CC2)n1 | -5.752
46 | O=C(c1nnn(-c2ccccc2Cl)c1-c1ccccn1)N1CCSCC1 | 5.989
47 | Cc1ccc(NC(=O)c2n[nH]c(-n3cnnc3)n2)cc1C | 9.368
48 | O=C(COc1ccccc1Cl)N1CCCC(n2ccnc2)C1 (centres undefined) | 92.71
49 | Cc1cc(C)n(C2CN(CC(O)c3ccc(F)cc3)C2)n1 (centres undefined) | -3.479
